The source made the active and inactive calls.
Legend:
[1] = tested on: Plasmodium falciparum Sir2 (PF13_0152, Sir2A); assay: Plasmodium falciparum Sir2A binding compounds – biochemical, small-molecule microarray, 635 nm fluorescence, primary screen (AID 1098); settings: fluorescence 635 nm, higher = more signal;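 further: score merges spot fluorescence intensity with its signal-to-noise ratio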
[2] = probe aDKK1 binding to arrayed compounds – biochemical, biotinylated probe, 635/667 nm fluorescence, primary screen (AID 1099); settings: small-molecule microarray, higher = more signal;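 further: score merges 667nm spot fluorescence with signal to noise across triplicate slides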
[3] = probe aCHRDL2 binding to arrayed compounds – biochemical, biotinylated probe, 635/667 nm fluorescence, primary screen (AID 1100); settings: small-molecule microarray, higher = more signal
[4] = change in splice reporter luminescence, either direction, cell-based, HEK293, spliceosome inhibition project, primary screen (AID 1101); settings: HEK293 splicing luciferase reporter, 24 h, higher = more signal, called active from +8 up or from −8 down;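 further: HEK293 cells carrying a splicing-competent luciferase reporter gene; test concentration not given here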
[5] = target: Fibroblast growth factor 10 (Homo sapiens) (UniProt O15520); assay: compounds binding fibroblast growth factor 10 – biochemical, small-molecule microarray, 635 nm fluorescence, primary screen (AID 1102); settings: FGF10 binding, fluorescence 635 nm, higher = more signal
[6] = tested on: glycogen synthase kinase-3 (GSK3A per assay name; protocol says GSK3B); assay: compounds binding glycogen synthase kinase-3 – biochemical, small-molecule microarray, 635 nm fluorescence, GSK3A, primary screen (AID 1103); settings: fluorescence 635 nm, higher = more signal; further: the record names both GSK3A and GSK3B
[7] = target: Epidermal growth factor receptor (Homo sapiens) (UniProt P00533); assay: compounds binding epidermal growth factor receptor – biochemical, small-molecule microarray, 635 nm fluorescence, primary screen (AID 1104); settings: EGFR binding, higher = more signal;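 further: score merges 667 nm emission intensity with spot signal to noise over triplicate slides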
[8] = target: Follistatin-related protein 3 (Homo sapiens) (UniProt O95633); assay: compounds binding follistatin-related protein 3 – biochemical, small-molecule microarray, 635 nm fluorescence, primary screen (AID 1105); settings: FSTL3 binding, higher = more signal;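 further: score merges emission near 667 nm and signal to noise per printed spot across three slides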
[9] = target: Dickkopf-related protein 1 (Homo sapiens) (UniProt O94907); assay: small molecules binding DKK1 protein – biochemical, small-molecule microarray, 635 nm fluorescence scan, primary screen (AID 1106); settings: higher = more signal;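 further: score merges emission near 667 nm with signal to noise over three replicate slides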
[10] = tested on: Inhibin beta A chain (activin A); assay: small molecules binding activin A – biochemical, small-molecule microarray, 635 nm fluorescence scan, primary screen (AID 1107); settings: INHBA, higher = more signal;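 further: mouse activin A protein probed at 4.33 µg/mL on printed slides; score merges bound-protein fluorescence near 667 nm with spot signal-to-noise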
[11] = tested on: Human papillomavirus type 1a protein E7 (residues 44-93); assay: small molecules binding HPV E7 44-93 – biochemical, small-molecule microarray, residues 44-93, 635 nm fluorescence, primary screen (AID 1108); settings: fluorescence 635 nm, higher = more signal;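 further: E7 fragment applied at 1 µg/mL in TBST for 1 h at 4 C; score combines spot fluorescence with its signal to noise ratio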
[12] = hepatitis C replication reporter changes, two-sided – Huh7 cells, luciferase reporter, HCV replication inhibitor project, primary screen (AID 1109); settings: Huh7 HCV replicon luciferase reporter, 48 h; higher = more signal;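 further: huh7 hepatoma cells harbouring a luciferase neomycin HCV replicon reporter; luciferase luminescence as measure of HCV replicon replication; test concentration not given here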
[13] = target: Left-right determination factor 2 (Homo sapiens) (UniProt O00292); assay: small molecules binding LEFTY2 protein – biochemical, small-molecule microarray, 635 nm fluorescence scan, primary screen (AID 1110); settings: higher = more signal
[14] = target: Calmodulin-1 (Homo sapiens) (UniProt P0DP23); assay: small molecules binding calmodulin-1 with EGTA – biochemical, small-molecule microarray, Cy5-labelled CALM1, profiling panel (AID 1111); settings: Cy5-CALM1 binding fluorescence, higher = more signal;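 further: labelled calmodulin applied in Tris saline Tween buffer holding calcium plus EGTA and DTT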
[15] = target: Calmodulin-1 (Homo sapiens) (UniProt P0DP23); assay: small molecules binding Ca-loaded calmodulin-1 – biochemical, small-molecule microarray, Cy5-labelled CALM1, plus calcium, artefact control for SMM control-protein annotation, profiling panel (AID 1112); settings: Cy5-CALM1 binding fluorescence, higher = more signal;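 further: score merges spot fluorescence with signal to noise from triplicate slides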
[16] = probe aWnt5a binding to arrayed compounds – biochemical, biotinylated probe, 635/667 nm fluorescence, primary screen (AID 1113); settings: small-molecule microarray, higher = more signal;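 further: score merges 667 nm fluorescence intensity with signal-to-noise per printed feature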
[17] = probe aShh binding to arrayed compounds – biochemical, biotinylated probe, 635/667 nm fluorescence, primary screen (AID 1114); settings: small-molecule microarray, higher = more signal;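 further: probe is biotin-labelled aShh protein from a stem cell growth factor screen; measures binding of labelled protein to compounds printed on the slide; score merges feature fluorescence at 667 nm with signal-to-noise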
[18] = probe aNog binding to arrayed compounds – biochemical, biotinylated probe, 635/667 nm fluorescence, primary screen (AID 1115); settings: small-molecule microarray, higher = more signal;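 further: probe is biotinylated aNog protein used at 0.15 µg/mL for 1 h at 4 C; z-score combines 667 nm fluorescence of each spot with its signal to noise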
[19] = target: Torsin-1A-interacting protein 1 (Homo sapiens) (UniProt Q5JTV8); assay: compound microarray binding of lysate hLAP1 – cell lysate, small-molecule microarray, COS7 lysate, 635/667 nm fluorescence, primary screen (AID 1116); settings: 635 nm fluorescence, higher = more signal
[20] = target: Alpha-bungarotoxin (Bungarus multicinctus) (UniProt P60615); assay: compounds binding labelled alpha-BTX control protein – biochemical, small-molecule microarray, Alexa647 label, 635/667 nm fluorescence, artefact control for SMM control protein annotation, profiling panel (AID 1117); settings: alpha-BTX-A647 binding fluorescence, higher = more signal
Sequence of Alpha-bungarotoxin (Bungarus multicinctus) (P60615 whole entry, looked up): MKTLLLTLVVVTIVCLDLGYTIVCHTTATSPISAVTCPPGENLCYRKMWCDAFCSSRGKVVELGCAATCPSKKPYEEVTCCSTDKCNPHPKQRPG

Sequence of Torsin-1A-interacting protein 1 (Homo sapiens) (Q5JTV8 whole entry, looked up): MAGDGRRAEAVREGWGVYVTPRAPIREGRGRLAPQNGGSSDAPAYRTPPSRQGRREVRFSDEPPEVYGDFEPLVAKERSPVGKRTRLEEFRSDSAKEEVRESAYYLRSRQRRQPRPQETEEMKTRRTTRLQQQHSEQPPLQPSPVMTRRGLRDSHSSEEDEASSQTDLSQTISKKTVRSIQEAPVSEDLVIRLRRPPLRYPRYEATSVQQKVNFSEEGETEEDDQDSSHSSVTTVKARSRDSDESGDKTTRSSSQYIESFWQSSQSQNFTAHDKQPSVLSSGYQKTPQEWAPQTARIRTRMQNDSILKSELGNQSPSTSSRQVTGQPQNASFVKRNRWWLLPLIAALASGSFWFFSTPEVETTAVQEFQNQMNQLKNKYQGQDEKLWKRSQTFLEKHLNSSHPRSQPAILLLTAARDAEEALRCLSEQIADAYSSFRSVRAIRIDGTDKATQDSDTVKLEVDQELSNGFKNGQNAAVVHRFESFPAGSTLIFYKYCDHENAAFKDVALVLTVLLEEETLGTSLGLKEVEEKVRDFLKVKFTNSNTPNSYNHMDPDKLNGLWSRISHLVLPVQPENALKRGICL
Sequence of Left-right determination factor 2 (Homo sapiens) (O00292 whole entry, looked up): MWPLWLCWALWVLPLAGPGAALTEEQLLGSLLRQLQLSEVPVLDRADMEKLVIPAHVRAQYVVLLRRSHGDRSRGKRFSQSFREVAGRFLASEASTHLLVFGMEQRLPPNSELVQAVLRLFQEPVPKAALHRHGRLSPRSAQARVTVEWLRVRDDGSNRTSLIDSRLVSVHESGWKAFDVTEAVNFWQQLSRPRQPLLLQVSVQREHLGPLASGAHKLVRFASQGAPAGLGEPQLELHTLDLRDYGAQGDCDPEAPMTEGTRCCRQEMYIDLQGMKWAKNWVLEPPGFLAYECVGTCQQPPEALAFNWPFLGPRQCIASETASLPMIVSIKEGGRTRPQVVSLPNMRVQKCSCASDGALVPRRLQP
Sequence of Follistatin-related protein 3 (Homo sapiens) (O95633 whole entry, looked up): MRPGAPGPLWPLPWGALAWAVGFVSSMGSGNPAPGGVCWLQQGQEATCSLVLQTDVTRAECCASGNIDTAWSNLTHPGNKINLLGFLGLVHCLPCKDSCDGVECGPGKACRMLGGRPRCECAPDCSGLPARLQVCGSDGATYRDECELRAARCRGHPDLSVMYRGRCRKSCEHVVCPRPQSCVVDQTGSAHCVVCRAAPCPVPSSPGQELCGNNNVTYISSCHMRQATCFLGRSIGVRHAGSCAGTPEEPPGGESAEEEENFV
Sequence of Epidermal growth factor receptor (Homo sapiens) (P00533 whole entry, looked up): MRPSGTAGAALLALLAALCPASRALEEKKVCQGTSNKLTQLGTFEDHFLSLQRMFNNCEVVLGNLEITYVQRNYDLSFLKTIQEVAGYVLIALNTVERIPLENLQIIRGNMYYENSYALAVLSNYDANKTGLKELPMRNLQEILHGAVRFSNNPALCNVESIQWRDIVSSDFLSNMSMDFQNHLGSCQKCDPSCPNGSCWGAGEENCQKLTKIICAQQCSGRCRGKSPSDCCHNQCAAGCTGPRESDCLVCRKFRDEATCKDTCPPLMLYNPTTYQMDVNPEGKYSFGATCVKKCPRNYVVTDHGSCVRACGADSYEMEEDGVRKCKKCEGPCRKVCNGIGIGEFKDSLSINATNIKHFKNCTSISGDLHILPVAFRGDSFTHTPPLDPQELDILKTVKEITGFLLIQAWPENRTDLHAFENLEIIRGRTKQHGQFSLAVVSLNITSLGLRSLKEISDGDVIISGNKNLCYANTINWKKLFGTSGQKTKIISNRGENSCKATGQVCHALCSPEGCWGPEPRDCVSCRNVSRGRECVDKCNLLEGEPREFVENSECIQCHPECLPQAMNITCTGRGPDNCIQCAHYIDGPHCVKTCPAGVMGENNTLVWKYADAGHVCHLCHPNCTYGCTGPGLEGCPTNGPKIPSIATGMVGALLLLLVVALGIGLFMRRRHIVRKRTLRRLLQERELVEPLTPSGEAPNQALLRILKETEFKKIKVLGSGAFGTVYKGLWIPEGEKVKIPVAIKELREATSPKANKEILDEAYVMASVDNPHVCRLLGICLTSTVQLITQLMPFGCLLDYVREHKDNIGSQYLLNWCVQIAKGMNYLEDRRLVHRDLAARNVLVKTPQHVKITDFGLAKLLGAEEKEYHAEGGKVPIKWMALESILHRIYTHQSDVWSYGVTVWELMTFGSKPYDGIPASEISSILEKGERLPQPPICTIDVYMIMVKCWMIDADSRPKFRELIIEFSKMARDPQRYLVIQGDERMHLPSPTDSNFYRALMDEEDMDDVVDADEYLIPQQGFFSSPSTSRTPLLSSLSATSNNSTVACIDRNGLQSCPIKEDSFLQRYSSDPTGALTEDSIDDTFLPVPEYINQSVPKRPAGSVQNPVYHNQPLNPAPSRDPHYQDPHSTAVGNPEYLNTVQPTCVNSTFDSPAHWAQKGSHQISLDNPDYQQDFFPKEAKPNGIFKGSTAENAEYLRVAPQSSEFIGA
Sequence of Fibroblast growth factor 10 (Homo sapiens) (O15520 whole entry, looked up): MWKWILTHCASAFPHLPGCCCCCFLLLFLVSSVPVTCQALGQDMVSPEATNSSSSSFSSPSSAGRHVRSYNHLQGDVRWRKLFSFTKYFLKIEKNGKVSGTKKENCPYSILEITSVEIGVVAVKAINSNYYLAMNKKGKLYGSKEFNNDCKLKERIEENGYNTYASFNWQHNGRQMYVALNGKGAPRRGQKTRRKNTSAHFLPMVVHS
Sequence of Dickkopf-related protein 1 (Homo sapiens) (O94907 whole entry, looked up): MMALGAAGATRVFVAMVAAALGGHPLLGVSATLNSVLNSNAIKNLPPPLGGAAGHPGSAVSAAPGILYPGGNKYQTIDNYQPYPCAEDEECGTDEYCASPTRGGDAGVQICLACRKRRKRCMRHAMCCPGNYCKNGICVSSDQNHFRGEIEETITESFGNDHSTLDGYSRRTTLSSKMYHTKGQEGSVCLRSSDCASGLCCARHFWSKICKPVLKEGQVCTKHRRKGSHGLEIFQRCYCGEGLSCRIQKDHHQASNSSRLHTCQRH

Structure (SMILES) | composite z-score [1] | composite z-score [2] | composite z-score [3] | z-score [4] | composite z-score [5] | composite z-score [6] | composite z-score [7] | composite z-score [8] | composite z-score [9] | composite z-score [10] | composite z-score [11] | z-score [12] | composite z-score [13] | composite z-score [14] | composite z-score [15] | composite z-score [16] | composite z-score [17] | composite z-score [18] | composite z-score [19] | composite z-score [20]
NC(=O)NCC#Cc1ccc2c(c1)[C@]1(C(=O)N2)[C@H](C(N)=O)[C@H]2C(=O)O[C@H](c3ccccc3)[C@H](c3ccccc3)N2[C@@H]1c1ccccc1OCCO | 0.628 | 0.371 | 0.482 | -0.328 (inactive) | 1.06 | 0.343 | 0.269 | 1.02 | 0.576 | 1.02 | 1.04 | -0.771 | 0.375 | 0.425 | 0.356 | -0.124 | -0.0793 | 0.657 | 0.808 | 0.45
C=CC[C@]1(C(=O)NCC(O)CO)N=C(c2ccc(OCCCO)cc2)O[C@H]1c1ccccc1 (stereo not given in full) | 1.23 | 1.21 | 1.3 | 0.164 (inactive) | -0.159 | 0.321 | -1.48 | -1.7 | -0.296 | 0.236 | -0.72 | -0.294 | -0.418 | 1.66 | 1.12 | -0.0286 | 0.108 | 0.402 | 3.97 | 1.29
O=C1c2ccccc2[C@@]2(Cc3ccccc3N(CC(F)(F)F)C2=O)[C@H](c2ccc(CO)cc2)N1C1CCCCC1 | 0.208 | 0.117 | 0.0803 | -0.189 (inactive) | 0.982 | 0.88 | 0.229 | 0.95 | 1.02 | 0.801 | 0.796 | -0.387 | 0.542 | -0.575 | 0.017 | -0.0192 | -0.0977 | -0.369 | 0.415 | -0.223
CCCC[C@@H]1C[C@H]1[C@@H](NC(=O)c1cccs1)c1ccc(Cl)cc1 | 0.509 | 0.517 | 0.943 | -2.23 (inactive) | -1.5 | -1.13 | -1.34 | -2.23 | -1.75 | 0.269 | -0.416 | -1.27 | -1.19 | 0.27 | 0.696 | 0.0095 | -0.0578 | 0.46 | -0.939 | -1.37
COc1cccc([C@H]2N[C@H](C(=O)O)CC[C@@H]2C)c1 | -0.406 | -0.251 | -0.136 | -1.94 (inactive) | -0.401 | 0.0602 | 0.194 | 0.0151 | 0.0655 | 0.282 | 0.0991 | 0.53 | 0.0589 | 0.0938 | 0.334 | -0.131 | -0.458 | -0.339 | 0.0026 | 0.396
Cc1ccc(N2C(=O)c3ccccc3[C@](C)(C(=O)NCC(C)C)[C@@H]2c2ccc(CO)cc2)nc1 | 1.78 | 0.504 | 0.481 | -0.237 (inactive) | -0.587 | -0.856 | -0.45 | -0.775 | -0.29 | 1 | -1.1 | 0.324 | -0.337 | -0.584 | -1.07 | -0.0405 | -0.0257 | -0.172 | -0.367 | -0.809
C=CCOC(=O)[C@@H]1[C@H]2C(=O)O[C@H](c3ccccc3)[C@H](c3ccccc3)N2[C@H](c2ccc(OCCOC(=O)[C@H]3C[C@H]4C(=O)N[C@@H](CCCCNC(C)=O)C(=O)N4[C@H]3c3ccc(O)cc3)cc2)[C@@]12C(=O)Nc1ccc(I)cc12 | 1.3 | -0.173 | -0.119 | 0.711 (inactive) | 1.03 | 1.28 | 0.603 | 1.19 | 0.394 | 0.565 | 1.39 | -1.66 | 0.576 | 0.419 | 0.232 | -0.104 | -0.232 | -0.0496 | 0.818 | 1.07
COC(=O)c1c(CC[C@@H](CO)NC(=O)N[C@H](Cn2cc(-c3cncn3C)nn2)C(C)C)oc(C(C)=O)c1C(=O)OC | 0.844 | -0.203 | -0.342 | -1.93 (inactive) | 0.512 | 0.861 | 0.363 | 0.165 | 0.265 | -0.253 | 0.873 | 0.0688 | 0.332 | -0.055 | -0.333 | -0.1 | -0.2 | 0.0668 | 0.542 | -0.115
CC1CC/C=C\[C@H]2OC34C=CCN(Cn5nnc6ccccc65)C(=O)[C@H]3N(C(C)CO)C(=O)[C@@H]4C2C(=O)O1 (stereo not given in full) | 1.26 | -0.0466 | 0.201 | 0.825 (inactive) | 0.0056 | -0.837 | -0.848 | -0.814 | -0.936 | 0.494 | -0.132 | -0.276 | -0.371 | -0.45 | -0.223 | -0.184 | -0.123 | 0.34 | 0.413 | -0.465
Cc1ccc([C@@H]2CC=C(C(=O)O)[C@H](c3ccccc3)N2S(=O)(=O)c2ccc(C)cc2)cc1 | 1.44 | 0.52 | 1.23 | 0.0744 (inactive) | 1.24 | 0.78 | -0.755 | 0.0604 | -1.69 | -0.575 | 0.961 | 0.712 | -0.23 | 2.35 | 0.535 | 0.0599 | 0.374 | 1.05 | 1.9 | 1.79
CC(C)NC(=O)[C@@]1(Cc2ccccc2I)c2ccccc2C(=O)N(C2CCCCC2)[C@H]1c1ccc(CO)cc1 | 1.02 | 0.65 | 0.793 | 0.129 (inactive) | 1.1 | 1.2 | 0.118 | 1.35 | 0.4 | 0.386 | 1.46 | -1.21 | 0.398 | 1.48 | 0.458 | -0.0792 | 0.448 | 0.982 | 0.977 | 1.32

Source: PubChem BioAssay
